Screening data from PubChem BioAssay.
HepG2 tox = kills HepG2 cells in TGF-b inhibitor counter-screen; 0.76% of 410,000 active; Potency, µM (highest dose often 46.1 µM), for the others: at the top dose activity change, negative = cytotoxicity, usual class: cytotoxic; AID 588856; HepG2 CAGA-GFP viability, ATP luminescence, 18 h
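CellTiter-Glo luminescence gave cytotoxicity after 18 hours at 37 degrees C. The cells were HepG2 CAGA-GFP in 1% FBS DMEM, stimulated with 500 pg/mL TGF-beta after compound addition. %Activity was normalised to no-cell wells (complete cell-killing) and DMSO (no toxicity), and curves were fitted and classified.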
ATXN2 expr inh = reduces ATXN2 reporter expression in HEK-293 cells; 0.72% of 360,000 active; HEK-293 ATXN2-luciferase reporter, luminescence, 24 h; AID 1745845; Potency, µM (doses to about 57 µM), for inactives: at the top dose activity change, negative = inhibition, usual class: inhibitors; note: % is set by controls: 0 for no effect and ±100 for the full control effect; nearly all actives have a fitted effect of over 55% in size
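qHTS (up to 57 uM final) was run with 24 h compound exposure of reporter cells at 37 °C. Each well was multiplexed: SteadyGlo luminescence measured ATXN2-luciferase expression after a fluorogenic Gly-Phe-AFC viability readout (25 uM final).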
S2 tox = viability counter-screen for ATXN expression inhibitors | S2 cells (HEK-293 line with an ATXN2-luciferase reporter) viability, CellTiter-Fluor protease fluorescence, 24 h | Potency, µM (highest dose often 56.7 µM), hits mostly cytotoxic | 0.49% of 400,000 active; note: nearly all actives have a fitted effect of over 40% in size
TGFb inhibitor = inhibitors of TGF-b signaling. HepG2 CAGA-GFP TGF-b/SMAD3 reporter, GFP fluorescence, 18 h; TGF-beta stimulated, 500 pg/mL final. Potency, µM (top dose mostly 46.1 µM), inactives show at the highest dose activity, negative = inhibition, most hits filed as inhibitors. 1.2% of 410,000 active; note: % is set by controls: 0 for no effect and ±100 for the full control effect; nearly all actives have a fitted effect of over 65% in size
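HEPG2 CAGA-GFP reporter cells (1000/well, DMEM with 1% FBS) received compounds, then recombinant TGF-beta at 500 pg/mL final for 18 hours at 37 degrees C. Per-cell GFP summed per well was normalised to unstimulated and stimulated DMSO controls before curve fitting.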
ALOX12 inh = inhibitors of human 12S-lipoxygenase ALOX12 | P18054 | purified 12hLO, xylenol orange hydroperoxide absorbance | Potency, µM (titrated, usually from 108 µM), for the others: at the highest dose activity change, negative = inhibition, actives largely listed as inhibitors | 1.1% of 580,000 active | AID 1671190; note: % is set by controls: 0 for no effect and ±100 for the full control effect
Target sequence (P18054 whole entry, looked up): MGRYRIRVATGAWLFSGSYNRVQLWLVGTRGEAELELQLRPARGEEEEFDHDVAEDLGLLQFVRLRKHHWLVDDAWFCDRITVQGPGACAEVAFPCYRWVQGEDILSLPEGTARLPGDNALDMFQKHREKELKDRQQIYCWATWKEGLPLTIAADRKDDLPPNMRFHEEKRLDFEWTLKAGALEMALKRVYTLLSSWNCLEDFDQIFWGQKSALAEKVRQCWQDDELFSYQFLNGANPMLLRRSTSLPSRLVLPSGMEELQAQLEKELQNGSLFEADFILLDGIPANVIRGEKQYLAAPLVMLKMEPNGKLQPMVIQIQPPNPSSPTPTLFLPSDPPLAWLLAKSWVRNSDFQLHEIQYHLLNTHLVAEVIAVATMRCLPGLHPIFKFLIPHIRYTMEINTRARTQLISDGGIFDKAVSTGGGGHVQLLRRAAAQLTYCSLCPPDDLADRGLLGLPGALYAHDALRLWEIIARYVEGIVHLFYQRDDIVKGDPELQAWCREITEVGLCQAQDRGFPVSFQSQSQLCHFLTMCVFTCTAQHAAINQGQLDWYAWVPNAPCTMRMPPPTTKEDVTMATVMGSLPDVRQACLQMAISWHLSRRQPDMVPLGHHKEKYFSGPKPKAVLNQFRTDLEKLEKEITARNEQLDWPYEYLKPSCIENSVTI
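Hydroperoxide product was detected by ferrous iron/xylenol orange as the 573 to 405 nm absorbance ratio. Arachidonic acid at 40 uM (final) was turned over for 30 min at room temperature by 150 nM human 12hLO, pH 7.0 Hepes buffer, after 15 min compound preincubation.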
* = called active by the depositor; i = inactive; ? = inconclusive; / = not tested or not shown; ! = not confirmed by another sample; [ ] = remark or other dose. Compounds with a hit are over-represented: about 2.7% of the library has one in this group of screens. Calls come from the whole dose curve; as a rule, active = well fitted curve in the direction sought with a large enough effect; inconclusive = small, poorly fitted or top-dose-only effect, or another doubt; inactive = no such curve, though single readings can be large; an effect the other way counts as inactive or inconclusive. Potency is the fitted concentration of half-maximal effect.

SMILES | HepG2 tox | ATXN2 expr inh | S2 tox | TGFb inhibitor | ALOX12 inh
CCOC(=O)c1c(CSc2ccc(CC)cc2)oc2ccc(O)c(CN(C)C)c12 | 22µM* | 16µM* | / | ? | ?
CCc1ccc(OCc2n[nH]c(=S)n2Cc2ccccc2)cc1 | -28% | -12% | i | ? | ?
N#Cc1ccc(CN2CC(N3CCc4ccccc43)C2)cc1 | / | / | / | / | 9%[6.33 µM]
CC(=O)c1cccc(NC(=O)CSc2nc(=O)n(Cc3cccnc3)c3c2CCC3)c1 | 0% | -1% | i | 3% | -22%
O=C(O)c1cccc(NC2=C(N3CCOCC3)C(=O)c3ccccc3C2=O)c1 | 10% | 5% | i | ? | -8%
N#CCCN1CCN(CCC#N)c2ccccc21 | 1% | -6% | i | 0% | 28µM*
CN(CCCCOc1ccc(F)cc1)Cc1ccccc1 | -35% | 2% | i | -5% | 1.1µM*
Cc1cccc(NC(=S)NC(C)CCc2ccccc2)c1 (stereo not given) | -34% | -9% | i | -23% | 40µM*
CC(C)c1cccc(NC(=O)c2cccc(CS(C)=O)c2)c1 (stereo not given) | / | / | / | / | 16%
Cc1ccc(-c2c(NC(=O)c3cccc([N+](=O)[O-])c3)oc3ccccc3c2=O)cc1 | / | / | / | / | -11%
Cn1nnnc1Sc1ncnc2scc(-c3ccccc3C(F)(F)F)c12 | -16% | ? | ? | ? | ?
Cc1ccc(CNC(=O)c2cnn3c(C)c(Cc4c(F)cccc4Cl)c(C)nc23)cc1 | -11% | -26% | ? | 10% | -1%
CCN1C(=O)N[C@H](c2ccc(Br)cc2)C(C(C)=O)=C1C | -15% | -3% | i | -3% | -16%
Cn1nc(C(C)(C)C)cc1NC(=O)Nc1ccc(F)cc1F | -1% | 2% | i | -1% | -10%
Nn1c(SCc2ncc(-c3ccccc3)o2)nnc1-c1ccccc1F | / | / | / | / | 6.3µM*
S=c1[nH]nc(COc2ccccc2)n1Cc1ccccc1 | 1% | -8% | i | -18% | ?
CCOc1ccc2c(c1)c(N=NC(=N)N)c(O)n2C | -24% | 12% | i | -17% | -10%
CCOc1ccccc1NC(=O)c1nc(S(=O)(=O)Cc2cccc(C)c2)ncc1Cl | -21% | -12% | 32µM*! | ? | 41%
CCN1CCc2c(sc(-n3cccc3)c2C(CCC(C)C)NC(=O)NCCC(=O)OC)C1 (stereo not given) | -33% | / | / | ? | -5%
COc1ccc([C@H]2/C=C\CN(C(=O)C3CCCC3)[C@@H](C)C(=O)N2Cc2ccc(F)cc2)cc1 | -12% | ? | 20µM* | -10% | -30%
Cn1cnc([N+](=O)[O-])c1Oc1cccc2ccccc12 | -75% | ? | ? | ? | -5%
Cc1cccc(-n2c(Cc3ccccc3)nnc2SCc2nc(-c3cccs3)no2)c1 | -52% | ? | ? | 13µM* | 0%
COC(=O)c1ccccc1NC(=O)c1ccc(COc2ccccc2)o1 | -16% | 2% | i | -13% | ?
CCN(CC)S(=O)(=O)c1ccc(N/N=C/c2cc(OC)ccc2O)nc1 | -22% | 3.2µM* | i | -14% | -16%
C[S+](=O)([O-])c1cccc(-c2nccc3c(=O)cc(N4CCOCC4)oc23)c1 | / | / | / | / | 56µM*
SMILES | HepG2 tox | ATXN2 expr inh | S2 tox | TGFb inhibitor | ALOX12 inh
CN(C)CCOc1ccc(-c2c(-c3ccccc3)sc3ccccc23)cc1 | -108% | 20µM* | ? | ? | -13%
OC(COC(c1ccc(Cl)cc1)c1ccc(Cl)cc1)CN1CCc2ccccc2C1 (stereo not given) | 11µM* | 28µM* | / | ? | ?
CN(Nc1cccc(Cl)c1)c1cccc(Cl)c1 | -16% | -21% | i | ? | 32µM*
O=C(CSCc1ccccc1Br)NNC(=S)NCc1ccco1 | -19% | -5% | i | -24% | 45µM*
COC(=O)C1=C(C)N(Cc2ccc(Cl)cc2)C(=S)NC1c1ccc(OC)cc1 (stereo not given) | / | / | / | / | 40µM*
Cc1cccc(Cn2cccc2CNS(=O)(=O)c2ccc(Br)cc2)c1 | -107% | ? | ? | 16µM* | ?
Cc1noc(-c2cn(C3CCN(C(=O)c4sccc4C)C3)nn2)n1 (stereo not given) | / | / | / | / | 15%
Cc1cc(NCCCn2ccnc2)n2nc(C)c(-c3ccc(Cl)cc3)c2n1 | -61% | ? | 16µM* | -4% | 5%
CC(C#N)CN(C)C(=O)/C=C/c1ccsc1 (stereo not given) | / | / | / | / | -15%
CC1=NNC(=O)/C1=C\c1cn(-c2ccccc2)nc1-c1cccs1 | 7.9µM* | / | 3.2µM* | 5.6µM* | ?
COCCNc1nc(-c2c(C)noc2C)nc2ccccc12 | / | / | / | / | -14%
CCn1c(=N)n(CCOc2ccc(Br)cc2)c2ccccc21 | -99% | / | / | 8.9µM* | ?
COc1ccc(NC(=O)Cc2cnc(-n3cccc3)s2)c(OC)c1 | / | / | / | / | 6%
CCCCCCCCCCOC(=O)Cn1c(COc2ccccc2C)[n+](C)c2ccccc21 | -98% | 22µM* | ? | ? | /
O=C(Cc1n[nH]c(=O)c2ccccc12)NC1CCCc2c1[nH]c1ccccc21 (stereo not given) | / | / | / | / | 45µM*
Cc1nnc(N/N=C\c2ccc(-c3ccccc3[N+](=O)[O-])o2)n1N | -106% | 7% | i | 8.9µM* | 0%
c1ccc2nccnc2c1 | 4µM* | / | / | 2.8µM* | /
CCCC1=NN(c2ccc([N+](=O)[O-])cc2)C(=O)/C1=C/N(C)C | -4% | 26% | i | -2% | ?
CC(=O)Nc1ccc(N(CC(O)Cn2c3ccccc3c3ccccc32)S(=O)(=O)c2ccc(C)cc2)cc1 (stereo not given) | -49% | ? | i | 14µM* | ?
CCCCCc1c(C)nc(Nc2nc(C)c3cc(OCC)ccc3n2)[nH]c1=O | / | / | / | / | 3%
Cc1ccc(-c2csc(N3CCN(CCCn4c(-c5ccncc5)nc5ccccc54)CC3)n2)cc1 | -27% | 22µM* | / | 7.1µM* | 0%
O=C(/C=C/c1ccccc1)NC(NC(=S)Nc1ccc(Cl)cc1)C(Cl)(Cl)Cl (stereo not given) | -39% | ? | i | ? | ?
CN(C)/C=C/C(=O)c1ccc(-c2ccc(Cl)cc2Cl)o1 | 4% | 8% | i | -2% | 1.6µM*
Cc1onc(-c2c(Cl)cccc2Cl)c1C(=O)N/N=C(\N)COc1ccc(Cl)cc1 | -64% | ? | ? | 6.3µM* | ?
COc1ccc(NC(=S)N2CCN(CCO)CC2)c(OC)c1 | / | / | / | / | -5%
Cc1cc[n+](CC(=O)c2ccc(F)cc2)c2ccccc12 | -5% | / | / | 21% | /
CCOC(=O)c1ccc(N2C(=O)c3n[nH]c(C)c3C2c2cccnc2)cc1 (stereo not given) | 4% | 2% | i | -1% | 31%
COc1cc(C(CCN2CCOCC2)c2c(OC)cc(OC)c3c(-c4ccccc4)cc(=O)oc23)cc(OC)c1OC (stereo not given) | 11µM* | -22% | ? | ? | ?
COc1ccc2nc(C)cc(N/N=C/c3ccc(F)cc3)c2c1 | 5µM* | ? | ? | 4µM* | ?
CC(NNC(=S)N1CCN(c2ccccn2)CC1)c1nccc2ccccc12 (stereo not given) | -12% | ? | 11µM* | ? | ?
